Inconclusive results are not listed. A call without a number means that no potency is given here. The source made the active and inactive calls. Calls come from the whole dose curve; as a rule, active = well fitted inhibition curve with a large enough effect; inconclusive = small, poorly fitted or top-dose-only effect; inactive = no such curve, though single readings can be large or run the other way.
Potency is the fitted concentration of half-maximal effect.

The assay is described as follows: Acumen qHTS Assay for Inhibitors of the mTORC1 Signaling Pathway in WT MEF Cells: Hit Validation. Note: nearly all actives have a fitted effect of over 60% in size. The conditions noted are these: Acumen imaging; series mostly up to 37.3 µM. The method in brief:
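Read-out is immunofluorescent phospho-rpS6 (Ser235/236) normalised to PI-stained cell number, reported as % active cells using a 7.5 nM rapamycin threshold. Cells: WT or Tsc2-/-, p53-/- MEFs, compound-exposed 24 h at 37C; PI count also tracks viability.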
A general note: Quantitative high-throughput screening tests each substance at several concentrations.
Consider `Cn1ccc2c(OCC(=O)Nc3ccc(OC(F)(F)F)cc3)cccc2c1=O`, for which the Potency result was “inactive”.

For the compound `Cc1nn(C(C)C(=O)NC2CCCCC2)c(=O)c2c1sc1ccccc12` (stereo not given), the Potency entry was “inactive”.

For `Cc1ccc(NC(=O)CSc2nc(=O)cc(N)n2CCc2ccccc2)cc1`, the Potency entry was “inactive”.

As to `COc1ccc(C)cc1NC(=O)C(Cc1ccccc1)NS(=O)(=O)c1ccc(Br)s1` (stereo not given), the Potency entry is “inactive”.

For the compound `CN1CCN(C2(CNC(=O)c3ccc(C(C)(C)C)cc3)CCCCC2)CC1`, the Potency result is “inactive”.

For the compound `CC(C)(C)c1ccc(C2NC(=O)c3n[nH]c(-c4cccs4)c32)cc1` (stereo not given), the Potency entry is “inactive”.

On to `COc1ccc2c(c1)CC(C(=O)Nc1cc(Cl)ccc1C)CO2` (stereo not given), for which the Potency entry was “inactive”.

On to `CN(CCCNC(=O)c1cc2c(Cl)nc3ccccc3c2s1)Cc1ccccc1`, for which the Potency result was “inactive”.

As for `CCOc1cc(C2CC(=O)Nc3cc4c(cc32)OCCO4)ccc1O` (stereo not given), the Potency entry was “inactive”.

On to `O=S(=O)(NCc1nc2cccnc2n1Cc1ccccc1Cl)c1ccc(F)c(Cl)c1`, for which the Potency result is “inactive”.

Turning to `CCOc1ccc(N(Cc2ccccc2)C(=O)c2nc(S(C)(=O)=O)ncc2Cl)cc1`, the Potency is 2.07 µM (active).

Turning to `O=C(NCc1ccccc1Cl)C(=O)NCC(c1cccs1)S(=O)(=O)c1cccs1` (stereo not given), the Potency entry was “inactive”.

Regarding `COc1ccc(-c2n[nH]c3c2C(c2ccc(O)cc2)N(c2ccc(Br)cc2)C3=O)cc1` (stereo not given), the Potency entry is “inactive”.

With `CCOc1ccccc1NC(=O)CSc1cc(=O)n(CC)c2ccccc12`, the Potency result was “inactive”.

For the compound `CC(C)S(=O)(=O)c1oc(-c2cccs2)nc1S(=O)(=O)c1ccc(F)cc1`, the Potency was 0.826 µM (active).

For the compound `C#Cc1cccc(Nc2ncnc3cc(OCCOC)c(OCCOC)cc23)c1`, the Potency result was “inactive”.

For `COc1ccc(C2=NS(=O)(=O)N(C)C(C(=O)Nc3ccc(OC(F)(F)F)cc3)=C2)cc1`, the Potency result was “inactive”.

In the case of `O=C(NCCc1nc2ccccc2n1Cc1ccc(Cl)cc1Cl)c1ccco1`, the Potency entry is “inactive”.

With `Nc1nnc(SCC(=O)Nc2cccc(F)c2)s1`, the Potency result was “inactive”.

In the case of `O=C(CC1(O)C(=O)N(CCc2ccccc2)c2ccc(Br)cc21)c1ccccc1O` (stereo not given), the Potency entry is “inactive”.

In the case of `Cc1cccc(Nc2ncc(NC(=O)c3cccc(F)c3)c(Nc3cccc(C)c3)n2)c1`, the Potency was 5.85 µM (active).

Consider `CN(Cc1ccccc1)C(=O)CSc1c2c(nc3ccc(Cl)cc13)CCCC2`, for which the Potency result was “inactive”.

Consider `COCc1oc2ccc(NS(=O)(=O)c3ccc(C)cc3)cc2c1C(=O)OC`, for which the Potency was 5.85 µM (active).

On to `NC(=O)c1ccccc1NC(=O)c1ccc(-c2ccc(Br)cc2)o1`, for which the Potency result was “inactive”.

Take `COc1cc(OC)cc(C(=O)NCCc2csc(-c3cccc(C)c3)n2)c1`: the Potency result was “inactive”.

In the case of `COc1ccc(S(=O)(=O)NCCc2sc3nc(-c4ccc(C)cc4)nn3c2C)cc1F`, the Potency result was “inactive”.

Consider `CCN(CC)CCn1c(=N)n(CC(O)COc2ccccc2C)c2ccccc21` (stereo not given), for which the Potency is 11.7 µM (active).

For the compound `CCc1ccc(NC(=O)Cn2nc(C(F)(F)F)c3c2CCCC3)cc1`, the Potency entry is “inactive”.

As to `Cc1ccccc1NC(=O)c1sc2nc3c(cc2c1N)CCCC3`, the Potency result was “inactive”.

As to `Cc1ccc(-c2nnn(CC(=O)N(CC(=O)NCCC(C)C)c3ccc(F)cc3)n2)cc1`, the Potency entry is “inactive”.

Take `CCCCN(CC)CCNC(=O)C1CCN(c2nnc(C)c3c(C)n(-c4ccc(C)cc4)nc23)CC1`: the Potency result was “inactive”.

Consider `Cc1cc(C)c(NC(=O)C2CCN(c3nc4ccccc4n4cccc34)CC2)c(C)c1`, for which the Potency entry was “inactive”.

Consider `COc1ccc(CCN(C)CCCC(C#N)(c2ccc(OC)c(OC)c2)C(C)C)cc1OC` (stereo not given), for which the Potency result is “inactive”.

On to `NC(N)=NC(=O)c1nc(Cl)c(N)nc1N`, for which the Potency entry was “inactive”.

Consider `CCCCCCCCCCCCCCC[C@H](O)[C@@H](N)CO`, for which the Potency entry was “inactive”.

As to `COc1cc(NC(=O)Cn2nc(C(F)(F)F)c3c2CCCC3)c(OC)cc1Cl`, the Potency result is “inactive”.

In the case of `Cc1cccc(CS(=O)(=O)c2ncc(Cl)c(C(=O)Nc3nnc(C(C)C)s3)n2)c1`, the Potency is 14.7 µM (active).

Consider `CCOC(=O)c1ccc(NC(=O)c2nc(S(=O)(=O)Cc3ccccc3)ncc2Cl)cc1`, for which the Potency is 6.56 µM (active).

Consider `CC(C)c1ccc(C2Sc3ccccc3NC3=C2C(=O)c2ccccc23)cc1` (stereo not given), for which the Potency result was “inactive”.

For the compound `CCOCc1cc(CN2CCN(c3ccccc3OC)CC2)c(O)c2ncccc12`, the Potency result was “inactive”.

Values taken from PubChem BioAssay AID651789 (National Center for Advancing Translational Sciences (NCATS), 2012).
